CD40 NFkB inh: CD40 pathway inhibition in BL2 cells. AID 1053188. BL2 NF-kB luciferase reporter, CD40L-induced, 4 h. 0.94% of 83,000 active. inhibition, % at 10 µM;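 active = mean inhibition of at least 50% with a set share of replicates also reaching that level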;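 note: 0% = neutral control wells and 100% = IKK inhibitor VII at 50 µM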
* marks the source's active call; other numbers are inactive results; i = inactive; [ ] = dose if it differs, or a comment. Shown is part of a subset that was picked to be rich in hits.

SMILES	CD40 NFkB inh
Cc1nc(-c2ccc(F)cc2)c(CC(=O)N(C)CC(=O)Nc2ccccc2Cl)s1	53*
Cn1nc(C(=O)NNC(=O)c2ccc(Cl)cc2)ccc1=O	0
COC(=O)c1ccc2nc(NC(=O)C(C)(C)C)sc2c1	79*
Cc1noc(C)c1NC(=O)Nc1ccc2c(c1)C(=O)N([C@@H](C)CO)C[C@H](C)[C@@H](CN(C)C(=O)Nc1ccc(C(F)(F)F)cc1)OCCCC[C@@H](C)O2	12
CO[C@H]1CN(C)C(=O)c2cc(NS(=O)(=O)c3ccccc3C)ccc2OC[C@H](C)N(C)C[C@@H]1C	-6
CN1CCN(C(=O)C[C@@H]2CC[C@@H]3[C@H](COc4ccc(NC(=O)C5CCOCC5)cc4C(=O)N3C)O2)CC1	-5[25 µM]
COc1ccc(NC(=O)CN(C)C(=O)c2cc(-c3ccco3)nc3ccccc23)cc1	-6
NC(c1csc(Nc2cc(Oc3ccccc3)ncn2)n1)c1ccccc1Cl (centres undefined)	-15
CCOC(=O)C1CCCN(CCC(C)c2ccccc2)C1 (centres undefined)	21
O=C(COc1cccnc1[N+](=O)[O-])c1ccc(Cl)s1	92*
C[C@@H]1CN([C@H](C)CO)C(=O)c2cc(NC(=O)Nc3cccc4ccccc34)ccc2O[C@@H](C)CCCCO[C@@H]1CN(C)S(=O)(=O)c1cn(C)cn1	2[25 µM]
COc1cccc(CN2[C@@H](CO)[C@@H](c3ccccc3)C23CN(C(=O)C2CCCC2)C3)c1	2
c1ccc2sc(-c3ccncc3)nc2c1	-64
N#C[C@H]1N[C@H](CO)[C@H]1c1ccc(C#Cc2ccc(F)cc2)cc1	4[25 µM]
CN(C)CC(=O)N1[C@@H]2c3ccc(-c4ccncc4)c(=O)n3C[C@H]1[C@H](CO)[C@H]2C(=O)NC1CCC1	-4[25 µM]
COc1ccc(C(=O)NCCN(C)C)c2nc3ccccc3cc12	i
COc1ccc(NC(=O)N(C)C[C@@H]2Oc3ccc(NS(=O)(=O)c4ccc(F)cc4)cc3C(=O)N([C@@H](C)CO)C[C@@H]2C)cc1	-4
COc1ccc(NS(=O)(=O)c2cccc(C(=O)NN=Cc3ccc(OC)cc3OC)c2)cc1	-4
Cc1[nH]c2ccccc2c1C(c1ccncc1)N1CCC(C)CC1 (centres undefined)	16
C/C=C/c1ccc([C@H]2[C@@H](CO)N(C(=O)CC)[C@H]2CN(C)S(C)(=O)=O)cc1	9[25 µM]
OCc1cc2ncnc(Nc3ccc(O)c(Br)c3)c2cc1CO	-5[25 µM]
CN1CCN(C(CNS(=O)(=O)c2ccc(Br)cc2)c2ccc3c(c2)OCO3)CC1 (centres undefined)	-3
Cc1ccc(O)c(N=Nc2ccccc2)n1	55*[25 µM]
COCCn1c(C)cc(C(=O)COC(=O)c2ccc(Br)o2)c1C	48*
COc1ccc(S(=O)(=O)N(C)C[C@H]2OCc3ccccc3-c3c(n(C)c4ccccc34)C(=O)N([C@@H](C)CO)C[C@H]2C)cc1	-8
SMILES	CD40 NFkB inh
COCC#Cc1ccc([C@H]2[C@H]3CN(C(=O)C4CCCC4)CC(=O)N3[C@H]2CO)cc1	-3
N#C[C@H]1[C@H](c2ccc(C#Cc3ccccc3F)cc2)[C@@H](CO)N1C(=O)C1CCC1	62*
O=C(Nc1cccc(F)c1)N1C[C@@H]2[C@H](c3ccccc31)[C@@H](CO)N2C(=O)Cc1ccccn1	12[25 µM]
CC1=C(SCCO)C(=O)c2ccccc2C1=O	91*[25 µM]
C[C@@H]1CN([C@@H](C)CO)C(=O)Cc2cc(NS(=O)(=O)c3cn(C)cn3)ccc2O[C@H]1CN(C)C(=O)NC1CCCCC1	-10[25 µM]
CCCNC(=O)[C@@H]1[C@@H](CO)[C@@H]2Cn3c(ccc(-c4ccc(F)cc4)c3=O)[C@@H]2N1CC1CC1	-15[25 µM]
CC(=O)OCC(=O)C1(O)CCC2C3CCC4=CC(=O)CCC4(C)C3(Cl)C(O)CC21C (centres undefined)	62*
CC(=O)Nc1ccc(C=CC=Cc2cccc([N+](=O)[O-])c2)cc1	-22
COc1ccc2c3c(n(C)c2c1)[C@@H](CO)N(C(=O)c1ccccn1)CC31CN(C(=O)Cc2ccccc2)C1	-24[25 µM]
COc1ccc2c3c(n(C)c2c1)[C@H](CO)N(C(C)=O)CC31CN(S(=O)(=O)c2ccccc2)C1	8[25 µM]
CN(C)c1ccc(NC(=O)c2ccc3nc[nH]c3c2)cc1	-59
O=C(Nc1ccc2c(c1)[C@@H]1C[C@H](CC(=O)N3CCCCC3)O[C@H](CO)[C@@H]1O2)NC1CCCCC1	-2[25 µM]
COc1ccc2[nH]c(O)c(NC(C)=O)c2c1	7
COc1ccc2c3c(n(C)c2c1)[C@@H](CO)N(C(=O)Nc1ccc(F)cc1)CC31CCN(C(=O)c2ccc3c(c2)OCO3)CC1	30[25 µM]
COCC(=O)Nc1ccc2c(c1)[C@@H]1C[C@H](CC(=O)N3CCOCC3)O[C@@H](CO)[C@@H]1O2	-7[25 µM]
CN1CCN(c2ccccc2NC(=O)c2ccc(-c3cccc([N+](=O)[O-])c3)o2)CC1	-11
C[C@@H]1CN([C@H](C)CO)C(=O)c2cccc(NC(=O)C3CCCCC3)c2O[C@@H]1CN(C)C	3
COCCNC(=O)[C@H]1[C@H](CO)[C@H]2Cn3c(ccc(-c4ccc(OC)cc4)c3=O)[C@@H]1N2C(=O)NC(C)C	0[25 µM]
N#C[C@H]1[C@H](c2ccccc2C2=CCCC2)[C@@H](CO)N1C(=O)NC1CCCC1	21
C/C=C/c1ccc([C@@H]2[C@@H](CO)N3C(=O)CN(C(=O)Nc4ccc(F)cc4)C[C@H]23)cc1	-3[25 µM]
NC1=CC(=O)C(=O)c2ccccc21	-12
O=S(=O)(Nc1cccc2cccnc12)c1ccc(S(=O)(=O)N2CCCC2)cc1	76*
Cn1cc(/C=C/C(=O)c2ccccc2)c2ccccc21	33*
C[C@@H]1CN(C)C(=O)c2cccc(NS(C)(=O)=O)c2O[C@H]1CN(C)S(C)(=O)=O	-4
COc1ccc(C(=O)Nc2ccc(C(=O)c3ccccc3)cc2)cc1	-3
SMILES	CD40 NFkB inh
COC(=O)C[C@H]1C[C@H]2c3cc(NC(=O)Nc4ccccc4)ccc3O[C@H]2[C@H](CO)O1	17[25 µM]
CCNC(=O)C[C@H]1CC[C@H]2[C@@H](COC[C@@H](O)CN2C(=O)C2CCCC2)O1	-11[25 µM]
N#C[C@@H]1[C@H](c2ccc(C#CC3(O)CCCC3)cc2)[C@@H](CO)N1C(=O)C1CC1	-8
COc1ccc2[nH]c(=O)c(CN(C(=O)c3cccnc3)c3ccccc3)cc2c1	-7
COc1cccc(NC(=O)N2CC(=O)N3[C@H](CO)[C@H](c4ccc(C5=CCCCC5)cc4)[C@@H]3C2)c1	9[25 µM]
CC(=NNC(=S)Nc1ccc(C)cc1)c1ccccn1	77*
C[C@@H]1CN(C)C(=O)c2cccnc2O[C@H]1CN(C)C	-3
C[C@H]1CN([C@@H](C)CO)C(=O)c2c(c3ccccc3n2C)-c2ccccc2CO[C@H]1CN(C)Cc1ccc(C(F)(F)F)cc1	4
COc1cccc(-c2ccc([C@@H]3[C@@H](C#N)N(C(=O)Cc4ccccc4)[C@@H]3CO)cc2)c1	-3
CC(=O)Nc1ccc(S(=O)(=O)CC(=O)CS(=O)(=O)c2ccc(NC(C)=O)cc2)cc1	5
COc1ccc(-c2ccc(C3[C@H]4CNC[C@@H]3N4C(=O)Nc3ccc(C(F)(F)F)cc3)cc2)cc1 (some centres undefined)	1
CC(=O)N(C)C[C@@H]1Oc2ccc(N)cc2C(=O)N(C)C[C@@H]1C	4
C[C@@H]1CN([C@@H](C)CO)C(=O)c2cc(NS(=O)(=O)c3cccs3)ccc2O[C@H]1CN(C)C(=O)NC1CCCCC1	-6
C[C@H]1CN([C@@H](C)CO)C(=O)c2c(c3ccccc3n2C)-c2ccccc2CO[C@@H]1CN(C)C(=O)Nc1cccc(C(F)(F)F)c1	64*[25 µM]
Cc1[nH]c2ccccc2c1CCO	18

Source: PubChem BioAssay (Broad Institute)
